Experiment [1] can be described thus: qHTS to identify inhibitors of the type 1 interferon - major histocompatibility complex class I in skeletal muscle: primary screen against the NCATS Pharmaceutical Collection (AID 1347407).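 Note: luminescence of HiBiT knocked into endogenous HLA-B as interferon-induced MHC class I level; % is set by controls: 0 for no effect and ±100 for the full control effect.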 An outline of the steps: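 Immortalized human myoblasts (C25cl48) with HiBiT knocked into endogenous HLA-B*08:01 were stimulated with 4.0 ng/ml IFN-beta and treated with compounds ([…] top 46 uM) for 24 hrs at 37 C. HiBiT lytic luminescence read.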
On the technique in general: qHTS replaces the single test concentration by a dilution series.

The target in experiment [2] is Protein phosphatase 1D (Homo sapiens) (UniProt O15297). Briefly: RapidFire Mass Spectrometry qHTS Assay for Modulators of WT P53-Induced Phosphatase 1 (WIP1) (AID 1347424).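 For activity change, negative = inhibition: series mostly up to about 63 µM; plate controls were DMSO wells for no effect and GSK830371 inhibitor control at 10 µM for full effect.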 Note: potency is the fitted concentration of half-maximal effect. An outline of the steps: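 RapidFire MS readout of dephosphorylated VEPPL-S-QETFS product, with 1 uM isotope-labelled peptide standard. Reaction: 10 nM WIP1, 2 uM phosphopeptide substrate, 5 min, room temperature, after 1 h compound preincubation; stopped with 0.5% formic acid.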
Protein phosphatase 1D (Homo sapiens), sequence (O15297 whole entry, looked up): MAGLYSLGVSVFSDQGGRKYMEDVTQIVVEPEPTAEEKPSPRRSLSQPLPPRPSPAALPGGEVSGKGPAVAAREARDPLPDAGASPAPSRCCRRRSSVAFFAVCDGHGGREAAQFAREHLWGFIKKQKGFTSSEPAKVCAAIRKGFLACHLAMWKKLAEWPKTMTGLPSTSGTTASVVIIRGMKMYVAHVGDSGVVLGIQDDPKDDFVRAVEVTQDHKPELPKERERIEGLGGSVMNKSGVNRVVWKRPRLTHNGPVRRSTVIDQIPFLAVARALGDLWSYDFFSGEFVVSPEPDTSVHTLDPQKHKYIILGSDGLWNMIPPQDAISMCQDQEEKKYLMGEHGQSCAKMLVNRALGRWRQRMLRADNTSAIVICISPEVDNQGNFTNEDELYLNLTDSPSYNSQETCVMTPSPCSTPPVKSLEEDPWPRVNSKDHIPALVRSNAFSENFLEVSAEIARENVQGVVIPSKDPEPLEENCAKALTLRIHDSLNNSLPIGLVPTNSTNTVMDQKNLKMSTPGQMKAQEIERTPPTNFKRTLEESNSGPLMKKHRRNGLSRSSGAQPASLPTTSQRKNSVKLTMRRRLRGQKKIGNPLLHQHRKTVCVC

Experiment [3] has the same target. Briefly: Rhodamine-PBP qHTS Assay for Modulators of WT P53-Induced Phosphatase 1 (WIP1) (AID 1347425). Note: % of control where 0% means no effect. An outline of the steps: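 The read-out is the change in Rhodamine-PBP fluorescence (f1 - f0, ex 525/em 598 nm) as Pi is released, read each minute for 11 min. Final reaction: 5 nM WIP1, 10 uM phosphopeptide VEPPL-pS-QETFS, 10 uM Rh-PBP, 50 mM Tris-HCl pH 7.5, 30 mM MgCl2. Compound was preincubated with enzyme for 1 hour at room temperature.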

Experiment [4] concerns the target Calcium and integrin-binding protein 1 (Homo sapiens) (UniProt Q99828). Briefly: Primary qHTS for Identification of Calcium Integrin Binding Protein 1 (CIB1) Competitor (AID 1508620). Note: top concentration of the series differs between compounds; % is set by controls: 0 for no effect and ±100 for the full control effect. The essentials:
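Fluorescence polarization competition: GST-tagged CIB1 (1 uM final) preincubated with compound 15 min at room temperature, then FITC-labelled alphaIIb peptide (100 nM final) added. After 15 min at room temperature, polarization read at Ex 480/Em 540.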

Experiment [5] in a line: qHTS to identify inhibitors of the type 1 interferon - major histocompatibility complex class I in skeletal muscle: primary screen against the NCATS Mechanism Interrogation Plate v5.0 (MIPE) Libary (AID 1347411).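 For activity change, negative = inhibition: plate controls were vehicle for no effect and reference inhibitor for full effect.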 Note: nearly all actives have a fitted effect of over 65% in size. Note: potency is the fitted concentration of half-maximal effect. The essentials: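 Seed engineered human myoblasts (HLA-B HiBit) in medium without dexamethasone containing 4 ng/ml IFN-beta; after 1 hr add compound titrations (top 46 uM final). Incubate 24 hrs at 37 C, lyse 10 min with HiBiT reagent, read luminescence.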

Experiment [6] can be described thus: Primary qHTS for inhibitors of La Crosse Virus (LACV) - induced cell death in SH-SY5Y cells (AID 1508616).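 Note: top concentration of the series differs between compounds; 0% = infected DMSO wells and 100% = uninfected DMSO wells; higher means more rescue of cells from virus-induced death.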 The essentials:
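SH-SY5Y, 6000 cells/well; cpd via pin tool in DMSO; LACV 0.01 MOI; 6 d 37C 5% CO2; ATPLite, 5 min RT; luminescence normalized to ±virus DMSO controls.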

Experiment [7] is described as follows: Primary qHTS for inhibitors of SARS-S pseudo-typed particle cell entry (AID 1479145; calls by dose curve; note: series mostly up to about 57 µM; % is set by controls: 0 for no effect and ±100 for the full control effect; nearly all actives have a fitted effect of over 45% in size).
Experiment [8] can be described thus: Primary qHTS for Huh7 cytotoxicity: counterscreen for inhibitors of MERS-S pseudotyped particle cell entry (AID 1479147; calls by dose curve).
The nature of experiment [9]: Primary qHTS for inhibitors of MERS-S pseudo-typed particle cell entry (AID 1479149; calls by dose curve; note: series mostly up to about 57 µM; % is set by controls: 0 for no effect and ±100 for the full control effect; nearly all actives have a fitted effect of over 60% in size).
The nature of experiment [10]: Primary qHTS for Vero E6 cytotoxicity: counterscreen for inhibitors of SARS-S pseudo-typed particle cell entry (AID 1479150; calls by dose curve; note: % is set by controls: 0 for no effect and ±100 for the full control effect).
Experiment [11] can be described thus: qHTS for inhibitors of adenylyl cyclases using a fission yeast platform: a pilot screen against the NCATS LOPAC library (AID 1347410).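 Note: plate controls were DMSO vehicle for no effect and DPI positive control for full effect.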 The essentials: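 S. pombe CHP2027 (AC9-GNAS-PDE4D2) carrying PKA-repressed fbp1-GFP, incubated 18 h at 30C in EMM with LOPAC compounds at up to 57 uM. GFP gain-of-signal read by laser scanning cytometry; DMSO negative control.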

In experiment [12] the target is Single-stranded DNA cytosine deaminase (Homo sapiens) (UniProt Q9GZX7). Briefly: Validation qHTS assay for inhibitors of Activation Induced Cytidine Deaminase (AID): AID signal (AID 1347429). Note: % is set by controls: 0 for no effect and ±100 for the full control effect. An outline of the steps: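 Steps: dispense AID with UDG; pin-transfer compound up to 114 uM final; add DJC20/DJC23 substrate and hold 4 hr at room temperature; add NaOH, hold 30 min; read FRET signal (540/590 nm).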
Single-stranded DNA cytosine deaminase (Homo sapiens), sequence (Q9GZX7 whole entry, looked up): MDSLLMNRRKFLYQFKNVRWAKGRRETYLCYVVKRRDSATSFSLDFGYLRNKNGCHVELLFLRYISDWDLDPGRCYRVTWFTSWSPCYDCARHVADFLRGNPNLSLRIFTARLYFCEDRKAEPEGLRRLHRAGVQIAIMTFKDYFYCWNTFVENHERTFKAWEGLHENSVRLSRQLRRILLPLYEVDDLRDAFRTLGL

Experiment [13] is described as follows: Confirmatory qHTS for VERO E6 Cytotoxicity Assay: Counterscreen for SARS-CoV-2 CPE Assay (AID 1508605; calls by dose curve; note: series mostly up to about 20 µM; % is set by controls: 0 for no effect and ±100 for the full control effect; nearly all actives have a fitted effect of over 60% in size).
The nature of experiment [14]: Confirmatory qHTS for activators (rescue) of SARS-CoV-2 Cytopathic Effect (CPE) (AID 1508606; calls by dose curve; note: potency is the fitted concentration of half-maximal effect; nearly all actives have a fitted effect of over 70% in size).
Experiment [15] can be described thus: Validation qHTS assay for inhibitors of Activation Induced Cytidine Deaminase (AID): UDG Counterscreen signal (AID 1347427). Note: 0% is about no effect. An outline of the steps: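 Fluorescence at 560 nm excitation, 665 nm emission reports UDG signal after 250 mM NaOH (2x) addition and 30 min. Enzymes (AID 1 uM, UDG 2 U/mL, at 4/3x) preincubated 10 min with compound, then 4 h with 4x 250 nM DJC20/DJC23 substrate at room temperature.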

In experiment [16] the target is Calcium and integrin-binding protein 1 (Homo sapiens) (UniProt Q99828). Briefly: Validation qHTS for Identification of Calcium Integrin Binding protein 1 (CIB1) Competitor (AID 1508618). Note: % is set by controls: 0 for no effect and ±100 for the full control effect. The essentials:
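CIB1-GST (1 uM final) incubated 15 min at room temperature with compounds (up to 114 uM), then FITC-labelled alphaIIb peptide (100 nM) added. FP read (Ex 480/Em 540) after 15 min, pH 7.4 buffer containing 5 mM CaCl2.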

For experiment [17] the target is unchanged. Briefly: Confirmatory qHTS for Identification of Calcium Integrin Binding Protein 1 (CIB1) Competitor (AID 1508617). Note: nearly all actives have a fitted effect of over 65% in size. Note: potency is the fitted concentration of half-maximal effect. The essentials: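 Compounds at up to 114 uM final met 1 uM GST-tagged CIB1 for 15 min at room temperature (HEPES pH 7.4, 5 mM CaCl2). FITC-labelled alphaIIb peptide, 100 nM, added; polarization read after 15 min more.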

The results in this text go back to PubChem BioAssay (NCATS).

Each structure is given as a SMILES string. Unmarked numbers belong to inactive results. Inconclusive results are not listed. The source made the active and inactive calls. Unless noted, calls come from the whole dose curve; as a rule, active = well fitted curve in the direction sought with a large enough effect; inconclusive = small, poorly fitted or top-dose-only effect, or another doubt; inactive = no such curve, though single readings can be large; an effect the other way counts as inactive or inconclusive.

Calcium and integrin-binding protein 1 (Homo sapiens), sequence (Q99828 whole entry, looked up): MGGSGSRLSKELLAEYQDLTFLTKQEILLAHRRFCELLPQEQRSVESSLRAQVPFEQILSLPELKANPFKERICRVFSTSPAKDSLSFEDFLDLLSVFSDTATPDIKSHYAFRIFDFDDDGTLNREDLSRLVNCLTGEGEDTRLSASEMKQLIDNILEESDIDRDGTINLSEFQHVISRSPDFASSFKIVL

Take `CCCCOC(=O)c1ccccc1C(=O)OCc1ccccc1`: the result in [1], in experiment [3] and in experiment [4] was inactive. In addition, the Potency entry in experiment [2] was “inactive”.
As for `CCC1(CCC(C)C)C(=O)NC(=O)NC1=O`, the compound was called inactive in experiment [1], in experiment [3] and in [4]. Moreover, the Potency entry in experiment [2] is “inactive”.
For `CCNC(=O)C[C@@H]1N=C(c2ccc(Cl)cc2)c2cc(OC)ccc2-n2c(C)nnc21`, the Potency result in [5] was “inactive”. For the same compound, the outcome in [4] was inactive.
`CCCCC(CC)COC(=O)c1ccccc1C(=O)OCC(CC)CCCC` (stereo unspecified): the result in experiment [1], in [3], in experiment [6] and in experiment [4] was inactive. Moreover, the Potency entry in [2] is “inactive”.
Take `CN(C)[C@@H]1C(=O)C(C(N)=O)=C(O)[C@@]2(O)C(=O)C3=C(O)c4c(O)cccc4[C@@](C)(O)[C@H]3[C@H](O)[C@@H]12`: the Potency result in experiment [5], in experiment [7], in experiment [8], in experiment [9] and in [10] was “inactive” throughout. In addition, the result in experiment [4] was inactive.
On to `Nc1ccc(Sc2ccc(N)cc2)cc1`, for which the compound was classed as inactive in [1] and in [4]. Also, in [2], the Potency entry was “inactive”.
As to `CCCCCCCCc1ccc(O)cc1`, the compound was called inactive in experiment [1] and in [4]. Besides, the Potency result in experiment [2] is “inactive”.
`O=S(=O)(O)C(F)(F)C(F)(F)C(F)(F)C(F)(F)C(F)(F)C(F)(F)C(F)(F)C(F)(F)F`: the outcome in experiment [1] and in experiment [4] was inactive. Moreover, in [2], the Potency is 1580 nM (active).
With `CC1=C(C(=O)O)N2C(=O)[C@@H](N)[C@H]2SC1`, the activity change, negative = inhibition in experiment [1] is -3.5% [at 19 µM]; in [2], 5.52% [at 26.6 µM]; in experiment [3], 6.57% [at 23.8 µM]. The activity change in experiment [6] was -1.92% [at 1.78 µM]. Further, the outcome in experiment [4] was inactive.
As for `COc1nn(CSP(=S)(OC)OC)c(=O)s1`, the call in [1] and in experiment [6] was inactive. For the same compound, in [2], the Potency entry was “inactive”.
On to `COc1ccc2c(c[n+](C)c3c4cc5c(cc4ccc23)OCO5)c1OC`, for which the call in experiment [11] and in [12] was inactive.
Regarding `O=C1C(I)=CC(=C(c2cc(I)c(O)c(I)c2)c2ccccc2C(=O)O)C=C1I`, the call in experiment [1] and in [6] was inactive.
In the case of `CC(C)(C)C(O)C(Oc1ccc(Cl)cc1)n1cncn1` (stereo unspecified), the outcome in experiment [1], in experiment [3] and in experiment [4] was inactive. In addition, in experiment [2], the Potency result is “inactive”.
As for `O=C(NCC1CCOCC1)c1cnc(Nc2ccc(Cl)cc2Cl)nc1C(F)(F)F`, in [5], the Potency result was “inactive”. Also, in experiment [4], the outcome was inactive.
Turning to `Fc1cc(Br)ccc1CBr`, the compound was called inactive in [1], in experiment [3] and in experiment [4]. The Potency result in experiment [2] was “inactive”.
For `CC1(N2CCC(n3c([C@@H]4CCCNC4)nc4ccccc43)CC2)CCCCCCC1`, the Potency entry in experiment [5] and in experiment [13] was “inactive” each time. Besides, the Potency in experiment [14] was 2820 nM (active). In [4], the result was inactive.
As for `C/C=C(/C)C(=O)O[C@H]1C(C)=C2[C@H]([C@@H]1OC(=O)CCCCCCC)[C@@](C)(OC(C)=O)C[C@H](OC(=O)CCC)[C@@]1(O)[C@H]2OC(=O)[C@@]1(C)O`, the Potency in experiment [5] is 16.5 nM (active). Besides, the result in experiment [15], in experiment [12], in [16] and in experiment [4] was inactive.
Regarding `Cc1nccc2c1[nH]c1ccccc12`, the compound was called inactive in experiment [11], in experiment [15], in [12] and in experiment [16].
`Cc1c(C(=O)c2cccc3ccccc23)c2cccc3c2n1[C@H](CN1CCOCC1)CO3`: the call in experiment [15] and in experiment [12] was inactive.
Take `Nc1ccc(Cl)cc1N`: in [6], the call was inactive.
Still for that read-out and setting: in the case of `O=C(O)CCCOc1ccc(Cl)cc1Cl` it was “inactive”.
As for `CCCCCCCCCCCCCCCC[N+](C)(C)C`, the Potency in experiment [17] is 70800 nM (active).
Still for that read-out and setting: in the case of `CC(=O)[O][Hg][c]1ccccc1` it was “inactive”.
